# The supplement of paper PMC6555819
# Tested on: PXR homodimer (NR concentration 270 nM)
# Assay: PBM binding z-score (relative to random genomic background probes); higher = stronger binding; sequences stand for … in GC…GCGATTGACAGCGTAGAATGAAGG
# Outline: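 On custom Agilent 4×180K arrays, double-stranded probes with 34-nt variable regions carried direct-repeat seeds, single-nucleotide variants, half-site ablations or random human genomic background. Ligand-free nuclear receptor dimers were applied for 1 h, and binding was read with antibodies against each partner (one per run). Binding z-scores come from regression-normalized fluorescence, with the random background probes as reference.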
row,Sequence,PBM binding z-score
1,AATACAGGGCCACTAGGCCAGAGTAGGTACGAAT,-0.266
2,TCTTGTAAATCAGCAGGTTAAGAAAGCTGGCCAA,-0.284
3,ACTATTAGTTGACTTAGGGCAACCGTTACGACGC,0.502
4,CAAACTAGGTCCCGAAAGGTCAAAGTCGAATGAC,1.52
5,CGTCCACGGTCAGCAGGTCAGTGAAAGCGACGTG,-0.459
6,ATCGAAAGGTCGGAGGTGAGTATACCCACCCGAA,0.241
7,GCTTACGGGTCAAAGGTTATTGCATGAATAGAAT,0.728
8,ATTCGGAGGACAAAGGTCAGAGCTACGCCAGTGA,0.477
9,GGTAGCAGGCCATTTGGGTCACTCAATGACGGGC,-0.0413
10,GATACAGGGTCAGCTCGAGGCCAGAGTATGGAAA,-0.0374
11,GCTTGTAGATCAAGGTTAAGATAGACTAAGCTAA,0.00293
12,ACTATTAGATGAGACGAGGGCAACCGATAGGTTG,0.757
13,AATACAGGGTCAACGTAGGCCAGAGTACGCACAG,0.288
14,GCATGTAGGTAATACAAGGTGAAAGTCCGATTGT,0.257
15,TCTATTAGTTGACGGGCAACCGACGAGTCCGTTT,0.151
16,GCTTTTAGATCAAGGTTAAGAAAGACTAAGCTAA,0.294
17,TCGAGTAGGTTACCAATGGGGCATTCTGCTTTCT,-0.788
18,CCTAGCGGGCCAGGGTCACTCAAGCATTTCGCTT,-0.612
19,GCTTGTAGATCAAGGATAAGAAAGACTAAGCTAA,-0.33
20,ATATGTAGGTTAAGGGTCATCCAGGTTGGTTCGC,2.5

row,Sequence,PBM binding z-score
1,ACAGACAGGTGAGTGAAGGTAACTCACCTGGACG,-0.14
2,CGAACTAGGTCAGAACAGGTCAGTGAAGGATGAT,0.18
3,TCCATTAGTTGAAGGGCAACCGACGAGTCCGTTT,0.683
4,CCTAGTTCGTCAAGGTCACACACGCTATAGGTAC,10.4
5,CCTATTAGTTGACCACAAGGGCAACCGAAGCTCG,1
6,CCTATTAGTTGACCATAAGGGCAACCGCAGCTCG,1.05
7,TCTGCTAGGTCAGTTGGTAAGCTAACGAGCTGCC,-1.11
8,GCAGACAGGTGAAACGCAGGTAACTCAAGGTGGC,-0.612
9,CCTCGGAGGACAACAGGCGGTCAGAGCTGCCAGA,-0.435
10,TCTTGTAGATCAAAAGAGGTTAAGAAAGTGCGCT,0.102
11,CCTACTGGGCCAAAAAGGTCATTGAAGCCGATAA,3.09
12,CAAACTAGGTCACGGAAGGTCAAAGTCGAATGAC,2.28
13,AGAATGAGGTTGTACGTAGATCAGGGAAGAAAGT,0.629
14,GTATCAAGGTGAATAGGTCGTTGATGAGTAGGCG,0.271
15,AGAACGAGGGCACGCTGAGATGATAGCAGAGTAG,-0.229
16,AGTCAAAGTTCATCTAGATAACGTAAGATATGCT,4.36
17,CGAACTAGGTCAGAACAGGAGAGTGAAGGATGAT,-0.235
18,CAAACTAGGTGACCGGAAGGTCAAAGTCCGCATG,1.01
19,ACAGACAGGTGAGTGAAGGAAACTCAGCTGGACG,-0.677
20,ATCCCAAGGTGATCGTGAGGTCGTTGATACTAAC,1.37
